The values that follow come from PubChem BioAssay AID652040 (Broad Institute, 2013).

Results with a measured potency or affinity are listed apart. Unmarked numbers belong to inactive results.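 The calls were made as follows: active = falling luciferase signal whose fitted half-maximal concentration is at most twice the top tested dose; inconclusive = flat inhibition between 30 and 70% or a poor curve fit; inactive = the rest.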

The nature of this experiment: off-target signal loss in HeLa-CEM21 co-culture – HeLa F-luc CTL cells, cherry-picked, counter-screen for HIV-1 Env fusion inhibitor project, dose response (AID 652040).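 Also: 0% = median of neutral control wells and -100% = doxycycline 40 µg/mL wells; more negative values mean stronger loss of luciferase signal.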 The note with it: HeLa-F-luc CTL cells with CEM21, firefly luciferase counterscreen; series mostly up to 35 µM; activity change, negative = inhibition: at the top concentration.
Consider `O=S(=O)(NC1CC1)c1ccc(S(=O)(=O)N2CCCc3ccccc32)cc1`, for which the “activity change, negative = inhibition” value is 9.61%.

Take `O=C(Nc1ccncc1)c1ccc(Cl)c(S(=O)(=O)N2CCc3ccccc32)c1`: the “activity change, negative = inhibition” value was 12.5%.

Regarding `COc1ccc(S(=O)(=O)N2CCCCC2)cc1NC(=O)CCCOc1ccc(C)cc1`, the “activity change, negative = inhibition” value was 4.9%.

With `O=C(COC(=O)c1cc(S(=O)(=O)N2CCOCC2)ccc1O)NCc1ccc2c(c1)OCO2`, the “activity change, negative = inhibition” value is 6.65%.

`O=C(COC(=O)c1cccc(S(=O)(=O)N2CCOCC2)c1)NCc1ccccc1`: the “activity change, negative = inhibition” value was 5.14%.

With `Cc1cc(Nc2cccc(C(F)(F)F)c2)cc(=O)n1-c1cccc(C(F)(F)F)c1`, the “activity change, negative = inhibition” value is 18.8%.

Take `COc1cc(CSc2nnnn2-c2ccc(C)cc2)cc(OC)c1OC`: the “activity change, negative = inhibition” value was 21.6%.

On to `CC(C)CN(C(=O)c1ccc(S(=O)(=O)N2CCCCC2)cc1)C1CCS(=O)(=O)C1` (configuration not stated), for which the “activity change, negative = inhibition” value is 30.9%.

Take `CCCCCCCCN1C(=O)[C@H](CC(=O)NCc2cccs2)C[C@@]2(C(=O)OCC)CCCC=C12`: the “activity change, negative = inhibition” value is -59.3%.

For the compound `CCc1ccc(C(=O)CN2C(=O)NC(C)(c3ccc(C)cc3)C2=O)cc1` (configuration not stated), the “activity change, negative = inhibition” value was 39.4%.

With `Cc1[nH]c2ccccc2c1/C=N\NC(=O)c1ccccc1Cl`, the “activity change, negative = inhibition” value is 34.2%.

For `CCOc1ccc(NC2c3ccccc3C(=O)N2Cc2ccco2)cc1` (configuration not stated), the “activity change, negative = inhibition” value was 57.3%.

Turning to `O=C(NNC(=O)C(c1ccccc1)c1ccccc1)c1ccccn1`, the “activity change, negative = inhibition” value was 49.4%.

For `CC(NNC(=S)N1CCCCCC1)c1ccc2ccccc2n1` (configuration not stated), the “activity change, negative = inhibition” value is 112%.

As for `Cc1ccc(NS(=O)(=O)c2cc(C(=O)N(C)C3CCN(C)CC3)ccc2Cl)cc1Cl`, the “activity change, negative = inhibition” value was 11.1%.

As to `CCc1nc2ccccc2c(C(=O)OCC(=O)Nc2cccc(S(=O)(=O)N3CCOCC3)c2)c1C`, the “activity change, negative = inhibition” value is -14.7%.

With `CCOC(=O)C1CCN(C(=O)c2ccc3c(c2)C(=O)N(c2ccccc2C)C3=O)CC1`, the “activity change, negative = inhibition” value is 3.39%.

Consider `Cc1ccc(C2CC(=O)c3cnc(N4CCc5ccccc5C4)nc3C2)cc1` (configuration not stated), for which the “activity change, negative = inhibition” value was 3.02%.

Take `Clc1ccc(-c2noc(CSc3nnc(-c4ccncc4)n3-c3ccccc3)n2)cc1`: the “activity change, negative = inhibition” value is 18.5%.

As for `Cc1nc2ccc(NC(=O)c3cc(S(=O)(=O)N(C)c4ccccc4)ccc3Cl)cc2s1`, the “activity change, negative = inhibition” value is 20.9%.

Consider `CCN1CCN(S(=O)(=O)c2ccc(Cl)c(C(=O)Nc3ccccc3N3CCCC3)c2)CC1`, for which the “activity change, negative = inhibition” value is 98.5%.

In the case of `COc1ccccc1-c1c(-c2ccc(O)cc2O)n[nH]c1C(F)(F)F`, the “activity change, negative = inhibition” value was 13%.
